# What was measured:
# [1] = tested on: Human papillomavirus type 1a protein E7 (residues 44-93); assay: small molecules binding HPV E7 44-93 – biochemical, small-molecule microarray, residues 44-93, 635 nm fluorescence, primary screen (AID 1108); conditions: fluorescence 635 nm, higher = more signal;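 further: E7 fragment applied at 1 µg/mL in TBST for 1 h at 4 C; score combines spot fluorescence with its signal to noise ratio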
# [2] = hepatitis C replication reporter changes, two-sided – Huh7 cells, luciferase reporter, HCV replication inhibitor project, primary screen (AID 1109); conditions: Huh7 HCV replicon luciferase reporter, 48 h; higher = more signal;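 further: huh7 hepatoma cells harbouring a luciferase neomycin HCV replicon reporter; luciferase luminescence as measure of HCV replicon replication; test concentration not given here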
# [3] = target: Left-right determination factor 2 (Homo sapiens) (UniProt O00292); assay: small molecules binding LEFTY2 protein – biochemical, small-molecule microarray, 635 nm fluorescence scan, primary screen (AID 1110); conditions: higher = more signal
# Chain of Left-right determination factor 2 (Homo sapiens) (O00292 whole entry, looked up): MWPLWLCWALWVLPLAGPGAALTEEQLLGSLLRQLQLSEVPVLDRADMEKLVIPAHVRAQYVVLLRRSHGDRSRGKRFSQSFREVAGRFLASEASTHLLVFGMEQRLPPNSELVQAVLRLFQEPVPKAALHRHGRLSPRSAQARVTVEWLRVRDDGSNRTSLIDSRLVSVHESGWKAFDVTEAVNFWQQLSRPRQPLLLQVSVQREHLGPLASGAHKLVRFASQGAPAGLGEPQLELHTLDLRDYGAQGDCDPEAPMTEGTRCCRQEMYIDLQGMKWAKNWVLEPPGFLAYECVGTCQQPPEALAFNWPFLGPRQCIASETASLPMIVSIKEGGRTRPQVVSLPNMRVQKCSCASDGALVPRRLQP
# [4] = target: Calmodulin-1 (Homo sapiens) (UniProt P0DP23); assay: small molecules binding calmodulin-1 with EGTA – biochemical, small-molecule microarray, Cy5-labelled CALM1, profiling panel (AID 1111); conditions: Cy5-CALM1 binding fluorescence, higher = more signal;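 further: labelled calmodulin applied in Tris saline Tween buffer holding calcium plus EGTA and DTT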
# [5] = target: Calmodulin-1 (Homo sapiens) (UniProt P0DP23); assay: small molecules binding Ca-loaded calmodulin-1 – biochemical, small-molecule microarray, Cy5-labelled CALM1, plus calcium, artefact control for SMM control-protein annotation, profiling panel (AID 1112); conditions: Cy5-CALM1 binding fluorescence, higher = more signal;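 further: score merges spot fluorescence with signal to noise from triplicate slides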
# [6] = probe aWnt5a binding to arrayed compounds – biochemical, biotinylated probe, 635/667 nm fluorescence, primary screen (AID 1113); conditions: small-molecule microarray, higher = more signal;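 further: score merges 667 nm fluorescence intensity with signal-to-noise per printed feature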
# [7] = probe aShh binding to arrayed compounds – biochemical, biotinylated probe, 635/667 nm fluorescence, primary screen (AID 1114); conditions: small-molecule microarray, higher = more signal;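 further: probe is biotin-labelled aShh protein from a stem cell growth factor screen; measures binding of labelled protein to compounds printed on the slide; score merges feature fluorescence at 667 nm with signal-to-noise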
# [8] = probe aNog binding to arrayed compounds – biochemical, biotinylated probe, 635/667 nm fluorescence, primary screen (AID 1115); conditions: small-molecule microarray, higher = more signal;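 further: probe is biotinylated aNog protein used at 0.15 µg/mL for 1 h at 4 C; z-score combines 667 nm fluorescence of each spot with its signal to noise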
# [9] = target: Torsin-1A-interacting protein 1 (Homo sapiens) (UniProt Q5JTV8); assay: compound microarray binding of lysate hLAP1 – cell lysate, small-molecule microarray, COS7 lysate, 635/667 nm fluorescence, primary screen (AID 1116); conditions: 635 nm fluorescence, higher = more signal
# Chain of Torsin-1A-interacting protein 1 (Homo sapiens) (Q5JTV8 whole entry, looked up): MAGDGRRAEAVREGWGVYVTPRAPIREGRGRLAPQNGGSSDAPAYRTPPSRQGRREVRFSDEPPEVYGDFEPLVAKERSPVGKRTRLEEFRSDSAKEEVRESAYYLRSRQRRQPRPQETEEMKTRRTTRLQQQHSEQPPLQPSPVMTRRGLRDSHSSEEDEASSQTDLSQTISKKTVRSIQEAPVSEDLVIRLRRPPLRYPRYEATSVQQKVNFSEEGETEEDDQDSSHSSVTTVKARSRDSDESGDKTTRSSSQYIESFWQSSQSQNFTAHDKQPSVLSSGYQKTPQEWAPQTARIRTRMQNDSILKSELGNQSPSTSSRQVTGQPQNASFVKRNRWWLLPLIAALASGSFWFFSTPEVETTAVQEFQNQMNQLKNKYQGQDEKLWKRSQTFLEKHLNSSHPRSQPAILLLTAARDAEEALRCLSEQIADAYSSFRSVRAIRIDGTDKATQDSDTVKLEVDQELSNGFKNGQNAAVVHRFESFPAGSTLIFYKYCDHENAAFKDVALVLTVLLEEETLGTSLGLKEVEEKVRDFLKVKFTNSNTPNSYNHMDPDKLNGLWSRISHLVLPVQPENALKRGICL
# [10] = target: Alpha-bungarotoxin (Bungarus multicinctus) (UniProt P60615); assay: compounds binding labelled alpha-BTX control protein – biochemical, small-molecule microarray, Alexa647 label, 635/667 nm fluorescence, artefact control for SMM control protein annotation, profiling panel (AID 1117); conditions: alpha-BTX-A647 binding fluorescence, higher = more signal
# Chain of Alpha-bungarotoxin (Bungarus multicinctus) (P60615 whole entry, looked up): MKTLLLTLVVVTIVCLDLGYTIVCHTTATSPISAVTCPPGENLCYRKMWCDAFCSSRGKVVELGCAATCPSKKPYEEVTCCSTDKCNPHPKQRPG
SMILES,composite z-score [1],z-score [2],composite z-score [3],composite z-score [4],composite z-score [5],composite z-score [6],composite z-score [7],composite z-score [8],composite z-score [9],composite z-score [10]
CC(=O)c1ccc(C(O)C2C=CC3C(=O)NC(=O)C3N2Nc2ccc(Cl)cc2Cl)cc1 (stereo not given),0.18,-0.38,-0.16,0.594,0.468,-0.0161,0.522,1.25,0.0338,0.186
CC#CCO[Si](C#CCCCCCC)(C(C)C)C(C)C,-0.321,0.158,-3.37,-0.626,1.01,-0.275,-0.304,-0.417,-0.438,0.0016
CCCC[C@@H]1C[C@H]1[C@@H](NC(=O)Cc1ccccc1)c1ccc(Cl)cc1,1.37,-1.79,-0.496,2.44,1.53,0.225,1.47,0.905,1.12,2.14
CCCCN1CC=CC23O[C@@H]4/C=C\CCC(C)OC(=O)C4[C@H]2C(=O)N(C(C)CO)[C@@H]3C1=O (stereo not given in full),-1.13,0.263,-0.0716,-0.325,-1.04,-0.178,-0.2,-0.188,0.201,-0.606
O=C(NCC(F)(F)F)[C@@H]1c2ccccc2C(=O)N(CC23CC4CC(CC(C4)C2)C3)[C@H]1c1ccc(CO)cc1,1.02,-1.83,0.355,0.579,-0.715,-0.0398,0.136,-0.222,0.613,-0.523
C[N+](C)(C)CCCCCCNC(=O)[C@@H]1C[C@@H]2C(=O)N[C@@H](Cc3ccccc3)C(=O)N2[C@@H]1c1ccc(O)cc1,1.32,0.389,1.27,-0.193,-0.927,-0.0236,-0.156,0.0498,1.41,1.54
COc1ccc([Si](C)(C)[C@H]2[C@H](CC(=O)N3Cc4ccccc4C[C@H]3CO)O[C@@]3(C(=O)N(Cc4cccc(N5C(=O)c6cccc7cccc5c67)c4)c4ccccc43)[C@@H]2C)cc1,1.19,-4.08,0.633,-0.144,-0.836,-0.0316,-0.0778,1.11,0.302,2.33
O=C1C2C=CC(C(O)c3cccc(O)c3)N(Nc3ccccc3F)C2C(=O)N1c1ccccc1 (stereo not given),0.623,-2.21,-0.31,-0.325,-0.607,-0.0425,0.656,-0.261,-0.165,-0.234
